# Data published in PubChem BioAssay AID588697 (Southern Research Specialized Biocontainment Screening …, 2011).
# Results filed as inconclusive are left out. The source made the active and inactive calls.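 How the source made its calls: active means inhibition of at least 30% at any tested concentration; inactive means the rest, inconclusive results apart.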
# Test system: M18 aspartyl aminopeptidase (Plasmodium falciparum 3D7)
# Test: PfM18AAP inhibitors, dose response, counter-screen for PfM17LAP inhibitor project, biochemical, QFRET fluorogenic substrate (AID 588697)
# Details: recombinant PfM18AAP, H-Glu-NHMec fluorogenic substrate; series mostly up to 100 µM
row,SMILES,outcome
1,N[C@@H](Cc1c[nH]c2ccccc12)C(=O)NO,inactive
2,Cc1cc(=O)[nH]c(SCC(=O)Nc2ccccc2)n1,inactive
3,COC(=O)c1c(NC(=O)c2ccccc2C(=O)O)sc2c1CCCC2,inactive
4,CC1=C(C)CC(C(=O)Nc2ccc(Oc3ccc(Cl)cc3)cc2)C(C(=O)O)C1 (centres undefined),inactive
5,Cc1ccc(NC(=O)CSc2nc(O)cc(=O)n2Cc2ccccc2)cc1,inactive
6,O=C(Cc1cccc2ccccc12)NO,inactive
7,COC(=O)c1c(NC(=O)C2CCCCC2C(=O)O)sc2c1CCC(c1ccccc1)C2 (centres undefined),inactive
8,O=C(CSc1nccc(=O)[nH]1)Nc1ccc(N2CCOCC2)cc1,inactive
9,CC1CCc2sc(C(=O)Nc3cccc4c3C(=O)NC4)cc2C1 (centres undefined),inactive
10,O=C(CSc1nccc(=O)[nH]1)Nc1ccc(Oc2ccccc2)cc1,inactive
11,COC(=O)c1cc(OC)c(OC)cc1NC(=O)c1sc2nc(C)ccc2c1N,inactive
12,O=C(CSc1nc(O)cc(=O)[nH]1)Nc1ccccc1,inactive
13,COc1ccc(-c2nnc(NC(=O)C3CC(C)=C(C)CC3C(=O)O)s2)cc1 (centres undefined),inactive
14,O=C(Nc1ccc(Cl)cc1)Nc1ccccc1C(=O)O,inactive
15,CC1=C(C)CC(C(=O)Nc2nc(-c3cc(C)ccc3C)c(C)s2)C(C(=O)O)C1 (centres undefined),inactive
16,COC(=O)c1ccccc1NC(=O)c1cc2cc3ccc(C)cc3nc2s1,inactive
17,CC(C)C[C@H](N)C(=O)NO,inactive
18,COC(=O)c1ccccc1NC(=O)c1ccc2c(Cl)c3c(nc2c1)CCC3,inactive
19,CCn1c2ccccc2c2cc(NC(=O)CSc3nc(C)cc(=O)[nH]3)ccc21,inactive
